# Source: PubChem (Johns Hopkins Ion Channel Center)
# ANO1 block – mouse TMEM16A channel inhibition, primary screen | actives 1.2% (n = 310,000) | normalized B-score (activity score, 25-100; higher = stronger inhibition) at 10 µM | Q8BHY3 | AID 588511 | HEK293 TMEM16A/YFP iodide influx fluorescence, ionomycin;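 active means ratio plate-corrected score three or more library SD toward inhibition, starting fluorescence score within five deviations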;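 further: score derived from kinetic fluorescence span divided by baseline fluorescence per well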
# CHT allo act – allosteric activators of human choline transporter CHT; actives 0.49% (n = 310,000); AID 488977; Q9GZV3; B-score at 10 µM; CHT-expressing cells, membrane potential dye, choline EC20; hits give high values; LV-AA mutant CHT in HEK293 cells;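 active means initial fluorescence not abnormally high and integrated response B-score, plate-corrected, over 3 SD above library mean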
# ANO1 activ – activates or potentiates the mouse TMEM16A chloride channel; Q8BHY3; HEK293 TMEM16A/YFP-H148Q/I152L, iodide quench fluorescence; hits give low values; B-score at 10 µM; actives 0.3% (n = 340,000);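 active means fluorescence-ratio B-score plate-corrected deviation score at least 3 library SD below zero, with starting fluorescence score within 5 deviations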;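 further: channel opened by trigger with iodide after compound preincubation; score built on the fluorescence ratio of max minus min over baseline; more negative score means more quench and so TMEM16A activation or potentiation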
# CHT block – inhibits the human high affinity choline transporter; B-score at 10 µM; actives 0.86% (n = 310,000); CHT-expressing cells, membrane potential dye, choline response; hits give low values; Q9GZV3;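 active means B-score over 3 SD under the library average, and starting fluorescence ratio not unusually high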;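 further: choline stimulus applied at its EC90 after an EC20 pre-addition; B-score computed on integrated fluorescence ratio after choline addition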
# TMEM16A reconf – reconfirmed blocker of mouse TMEM16A calcium-activated chloride channel; shares compounds with ANO1 block; HEK293 TMEM16A/YFP-H148Q, iodide quench fluorescence; ionomycin added to raise cell calcium; inhibition, % at 10 µM; actives 39% (n = 2,300); AID 652189;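 active means mean duplicate percent inhibition, scaled so buffer wells are 0 and the reference blocker 100, over three buffer SD above buffer mean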
# HEK293 Ca mobil – alters calcium mobilization in TMEM16A HEK293 cells, counter-screen | shares compounds with ANO1 block | AID 652231 | TMEM16A/YFP HEK293, Fluo4 calcium mobilization | calcium response (% of ionomycin), % at 10 µM | actives 2% (n = 2,300);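 active means duplicate-averaged calcium signal over 20% of the ionomycin maximum, relative to buffer baseline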;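 further: each well's signal is peak minus trough fluorescence divided by its pre-addition baseline; 0% = buffer wells and 100% = ionomycin wells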
# YFP-HEK293 quench – counter-screen for TMEM16A inhibitors: effect in parental YFP-HEK293 cells. shares compounds with ANO1 block. YFP ratio F(max-min)/F0 at 10 µM. AID 652233. iodide YFP quench, ionomycin. 2,300 tested, under 10 active;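 active means yellow fluorescent protein signal ratio exceeding the buffer control mean by over 5 SD of those controls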;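 further: ratio is mean of duplicate wells from kinetic YFP trace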
# ClC-1 rat inh – blocks the rat ClC-1 voltage-dependent chloride channel; AID 652236; shares compounds with ANO1 block; 2,300 tested, under 10 active; ratio percent, % at 10 µM; CHO ClC-1-YFP, iodide influx fluorescence quench; iodide control reads 0, buffer control 100;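 active means duplicate-mean ratio percent above the mean of iodide-only control wells, which defines zero, plus 5 of their SD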;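 further: higher percent means stronger block of ClC-1 iodide influx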
# The depositor's hits bear a star; i = inactive; · = not tested or not shown. Shown are actives, neighbours in structure and some others; about 2.3% of the full set was active somewhere.
SMILES,ANO1 block,CHT allo act,ANO1 activ,CHT block,TMEM16A reconf,HEK293 Ca mobil,YFP-HEK293 quench,ClC-1 rat inh
N#Cc1ccc(-c2nc3cc(Cl)ccc3c(=O)n2O)cc1,i,i,i,i,·,·,·,·
CC(C)Cn1c(Cc2ccccc2)n[nH]c1=S,100*,i,i,i,i,i,-1.2,-4
Cc1occc1C(=O)Nc1nnc(C(F)(F)F)s1,i,i,i,i,·,·,·,·
COC(/C(=N/O)c1ccc(Cl)cc1)c1ccccc1 (stereo unspecified),100*,i,i,i,26%*,i,-1.3,-26
Cc1ccccc1N1CC(C(=O)N2CC(C)OC(C)C2)CC1=O (stereo unspecified),i,i,i,i,·,·,·,·
COc1ccccc1N1CCN(C2CCCN(Cc3ccccc3OCCO)C2)CC1 (stereo unspecified),i,i,i,i,·,·,·,·
O=c1oc2ccccc2cc1-c1nc2c(s1)CCCC2,25*,i,i,i,i,i,-1.3,-8
CCCCC(c1nnnn1CC1CCCO1)N1CCN(c2cc(Cl)ccc2C)CC1 (stereo unspecified),·,·,i,·,·,·,·,·
COc1ccc(C(=O)Nc2cc(C)on2)c(OC)c1,i,i,i,i,·,·,·,·
Cc1ccc(NC(=S)NCCSc2ccc(Cl)cc2)cc1,i,i,i,i,·,·,·,·
C=CCOC(=O)C1=C(C)NC(SCC)=C(C#N)C1c1ccc(Cl)cc1 (stereo unspecified),100*,i,i,i,22%*,i,-1.3,-20
Oc1ccc(-c2[nH]ncc2-c2ccc(Cl)cc2)c(O)c1,25*,i,i,i,i,i,-1.4,-3
CC1(C)CC(=O)C(CCC(=O)c2ccccc2)C(C)(C)N1 (stereo unspecified),25*,i,i,i,i,i,-1.1,-14
CCCOC(=O)c1ccc(NS(=O)(=O)c2cccs2)cc1,25*,i,i,i,i,i,-0.95,2
C=CCn1c(SCC(=O)NC(C)(C)C)nnc1-c1ccccc1O,100*,i,i,i,i,i,-0.79,-6
C=CC[n+]1c(-c2ccccc2)csc1NC(C)(C)C,i,i,i,i,·,·,·,·
COc1ccc(NS(=O)(=O)c2ccc(OC)c(N(C)S(=O)(=O)c3ccc(Cl)cc3)c2)cc1,100*,i,i,i,i,i,-1.1,-18
COc1cc(C(=O)ON=C2C(C)=CC(=O)C=C2C)cc(OC)c1OC,100*,i,i,i,i,i,-0.94,0
N#CC1=C(SCC(=O)Nc2ccc(C(=O)O)cc2)NC(=O)CC1c1ccco1 (stereo unspecified),i,i,i,i,·,·,·,·
Cn1c2ccccc2n2c(=O)cc(-c3ccccc3)c(C#N)c12,i,i,i,i,·,·,·,·
COC(=O)CCn1c(C)cc(C(=O)COc2ccccc2C(N)=O)c1C,i,i,i,i,21%*,i,-1.2,-8
N#CCC(=O)N/N=C\c1ccccc1OC/C=C/c1ccccc1,i,i,i,i,·,·,·,·
Nc1c(N2CCCC2)cc(Cl)c2nonc12,i,i,i,i,·,·,·,·
CCCOC(=O)/C(C(N)=NCc1ccccc1)=C(\O)OCCC,100*,i,i,i,i,i,-0.87,-10
